10 compounds from PubChem BioAssay can be followed below.

For part of these data: Entries with a potency or affinity are not part of this list. Some of the results follow. Active and inactive are the calls of the source.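 Rule for the calls, unless noted: active = calcium signal ratio cut to more than 3 SD under the fully stimulated control mean yet still positive, in both repeats and the primary screen; inactive = the rest.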

A short description of experiment [1]: nonspecific flux increase, KCNQ1-free cells – parental CHO cells, counter-screen for KCNQ1 potentiator project (AID 493006;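 active = duplicate-averaged activation above buffer control mean plus 5 SD of those controls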;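 for activation: fluorescence ratio of max minus min over baseline after K+ and Tl+ depolarization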). The note with it: parental CHO-K1 cells, FluxOR thallium flux, at 10 µM; active compounds read high. On the technique in general: The purpose of a counterscreen is to sort out artefacts and off-target activity.
For experiment [2], the target named is Potassium voltage-gated channel subfamily KQT member 1 (Homo sapiens) (UniProt P51787). Kind of experiment: enhancement of KCNQ1 channel thallium flux – FluxOR thallium flux, CHO cells, duplicates, confirmation (AID 493007;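 active = potentiation averaged over duplicate wells exceeding buffer-only control mean by more than 3 SD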;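 for outcome: cells depolarized by a potassium plus thallium sulfate stimulus after compound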;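 for potentiation: 0% = buffer-only wells and 100% = R-L3 activator control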). The note with it: KCNQ1 cell line, FluxOR thallium flux fluorescence, at 10 µM; active compounds read high, % of reference activator effect, buffer zero.
Chain of Potassium voltage-gated channel subfamily KQT member 1 (Homo sapiens) (P51787 whole entry, looked up): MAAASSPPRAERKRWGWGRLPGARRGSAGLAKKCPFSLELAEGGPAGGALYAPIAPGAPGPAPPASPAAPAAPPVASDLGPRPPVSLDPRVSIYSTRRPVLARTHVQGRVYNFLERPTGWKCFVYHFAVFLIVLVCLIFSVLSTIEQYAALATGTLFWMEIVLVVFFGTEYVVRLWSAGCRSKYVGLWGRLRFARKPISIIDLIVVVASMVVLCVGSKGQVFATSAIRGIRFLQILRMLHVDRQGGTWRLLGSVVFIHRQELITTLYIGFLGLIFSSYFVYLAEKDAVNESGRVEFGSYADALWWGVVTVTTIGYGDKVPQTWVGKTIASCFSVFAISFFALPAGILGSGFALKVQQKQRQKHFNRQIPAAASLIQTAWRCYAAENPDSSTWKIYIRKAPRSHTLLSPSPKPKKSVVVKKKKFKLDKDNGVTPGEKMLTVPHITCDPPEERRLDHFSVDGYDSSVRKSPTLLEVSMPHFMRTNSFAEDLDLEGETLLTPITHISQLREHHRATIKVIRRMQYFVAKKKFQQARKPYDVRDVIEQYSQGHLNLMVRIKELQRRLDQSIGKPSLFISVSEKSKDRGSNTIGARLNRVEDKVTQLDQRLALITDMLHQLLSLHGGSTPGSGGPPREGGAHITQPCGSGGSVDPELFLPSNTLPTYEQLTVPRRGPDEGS

For experiment [3], the target named is Potassium voltage-gated channel subfamily KQT member 2 (Rattus norvegicus) (UniProt O88943). Kind of experiment: KCNQ2 thallium flux enhancement – KCNQ2-CHO-K1 cells, selectivity assay for KCNQ1 potentiator project (AID 493009;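 active = mean duplicate potentiation above the buffer control mean plus 5 SD of buffer wells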;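 note: assay conditions were tuned for KCNQ1 rather than KCNQ2 modulators; signal is max minus min fluorescence divided by baseline after thallium stimulus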). The note with it: FluxOR thallium flux fluorescence, at 10 µM; active compounds read high, scaled: buffer 0, activator control 100.
Chain of Potassium voltage-gated channel subfamily KQT member 2 (Rattus norvegicus) (O88943 whole entry, looked up): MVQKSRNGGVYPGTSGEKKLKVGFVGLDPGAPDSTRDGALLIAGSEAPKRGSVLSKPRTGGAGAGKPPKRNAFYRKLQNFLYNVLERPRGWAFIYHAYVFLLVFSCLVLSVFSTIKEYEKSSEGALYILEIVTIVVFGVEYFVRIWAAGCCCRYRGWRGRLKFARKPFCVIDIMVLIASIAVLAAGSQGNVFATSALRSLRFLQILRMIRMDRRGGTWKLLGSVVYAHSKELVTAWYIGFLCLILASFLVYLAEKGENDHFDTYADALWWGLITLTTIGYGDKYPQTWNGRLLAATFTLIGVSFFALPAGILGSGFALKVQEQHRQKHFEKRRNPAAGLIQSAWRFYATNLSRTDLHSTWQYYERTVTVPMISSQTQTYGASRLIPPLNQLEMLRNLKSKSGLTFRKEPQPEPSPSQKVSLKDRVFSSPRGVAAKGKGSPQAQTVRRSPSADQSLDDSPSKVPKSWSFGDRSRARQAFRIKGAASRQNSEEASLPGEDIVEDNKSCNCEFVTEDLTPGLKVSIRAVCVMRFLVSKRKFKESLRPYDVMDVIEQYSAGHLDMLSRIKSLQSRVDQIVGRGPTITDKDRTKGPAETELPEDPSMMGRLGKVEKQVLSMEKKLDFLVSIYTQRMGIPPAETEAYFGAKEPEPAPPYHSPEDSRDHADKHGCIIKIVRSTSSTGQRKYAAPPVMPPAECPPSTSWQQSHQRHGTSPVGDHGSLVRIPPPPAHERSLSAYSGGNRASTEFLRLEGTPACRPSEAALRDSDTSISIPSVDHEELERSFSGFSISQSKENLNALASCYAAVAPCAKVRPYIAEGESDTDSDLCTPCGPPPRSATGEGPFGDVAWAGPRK
For experiment [4], the target named is Potassium voltage-gated channel subfamily KQT member 1 (Homo sapiens) (UniProt P51787). Description: KCNQ1 activators by electrophysiology – IonWorks patch clamp, KCNQ1-CHO cells, orthogonal assay for KCNQ1 potentiator project, confirmation (AID 493184;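 active = current rise at least 3 SD above the untreated control mean in each of two repeat wells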). The note with it: automated patch clamp current, at 10 µM. (In general: In patch-clamp work, channel activity is measured electrically.)

Experiment [5] concerns TRPC4 beta (transient receptor potential cation channel C4), mouse. Kind of experiment: TRPC4 cation channel opening, retest – cell-based, Fluo4 calcium, HEK293 TRPC4beta/mu-opioid, duplicates, 10 µM, confirmation (AID 2426;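 active = fluorescence ratio normalized to control raised more than 50% in primary screen plus both repeat runs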;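 for activation: percent rise of integrated ratio over buffer wells lacking compound which define 0%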). The note with it: Fluo4 calcium fluorescence, at 10 µM; active compounds read high.
Experiment [6] relates to transient receptor potential cation channel C4 beta (TRPC4), mouse. Description: TRPC4 cation channel opening, second retest – cell-based, second round, Fluo4, HEK293 TRPC4beta/mu-opioid, 1 µM, confirmation (AID 2461;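 active = primary screen active and over 50% activation in each of two duplicate runs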;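 for activation: 0% = wells without test compound as baseline of integrated fluorescence ratio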). The note with it: Fluo4 calcium fluorescence, at 1 µM; active compounds read high.
Experiment [7] has as its system TRPC4 (transient receptor potential cation channel C4 beta), mouse. Description: potentiation of DAMGO EC20 TRPC4 response – cell-based, second round, Fluo-4, HEK293 TRPC4beta/mu-opioid, 1 µM, confirmation (AID 2554;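 active = primary screen hit whose fluorescence ratio, in both repeats, exceeds the weak agonist control mean by 3 SD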). The settings on record: DAMGO EC20, Fluo-4 calcium flux, at 1 µM; active compounds read high.
Experiment [8] concerns TRPC4 beta (transient receptor potential cation channel C4), mouse. Description: potentiation of DAMGO EC20 TRPC4 response – cell-based, Fluo-4, HEK293 TRPC4beta/mu-opioid, confirmation (AID 2555;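 active = primary screen hit whose calcium fluorescence ratio, in both repeats, exceeds the weak agonist control mean by 3 SD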). The settings on record: DAMGO EC20, Fluo-4 calcium flux, at 10 µM; active compounds read high. On the technique in general: Calcium assays in cells follow changes in intracellular calcium, usually with a dye or a luminescent sensor.

The target of experiment [9] is Short transient receptor potential channel 4 (Mus musculus) (UniProt Q9QUQ5). Description: blockers of DAMGO-evoked TRPC4 calcium flux – cell-based, Fluo4, HEK293 TRPC4beta/mu-opioid, confirmation (AID 2636;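 active = calcium signal cut by more than 3 SD below the full-agonist control yet still positive, in both repeats and the earlier primary screen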). The note with it: at 10 µM; active compounds read high.
Chain of Short transient receptor potential channel 4 (Mus musculus) (Q9QUQ5 whole entry, looked up): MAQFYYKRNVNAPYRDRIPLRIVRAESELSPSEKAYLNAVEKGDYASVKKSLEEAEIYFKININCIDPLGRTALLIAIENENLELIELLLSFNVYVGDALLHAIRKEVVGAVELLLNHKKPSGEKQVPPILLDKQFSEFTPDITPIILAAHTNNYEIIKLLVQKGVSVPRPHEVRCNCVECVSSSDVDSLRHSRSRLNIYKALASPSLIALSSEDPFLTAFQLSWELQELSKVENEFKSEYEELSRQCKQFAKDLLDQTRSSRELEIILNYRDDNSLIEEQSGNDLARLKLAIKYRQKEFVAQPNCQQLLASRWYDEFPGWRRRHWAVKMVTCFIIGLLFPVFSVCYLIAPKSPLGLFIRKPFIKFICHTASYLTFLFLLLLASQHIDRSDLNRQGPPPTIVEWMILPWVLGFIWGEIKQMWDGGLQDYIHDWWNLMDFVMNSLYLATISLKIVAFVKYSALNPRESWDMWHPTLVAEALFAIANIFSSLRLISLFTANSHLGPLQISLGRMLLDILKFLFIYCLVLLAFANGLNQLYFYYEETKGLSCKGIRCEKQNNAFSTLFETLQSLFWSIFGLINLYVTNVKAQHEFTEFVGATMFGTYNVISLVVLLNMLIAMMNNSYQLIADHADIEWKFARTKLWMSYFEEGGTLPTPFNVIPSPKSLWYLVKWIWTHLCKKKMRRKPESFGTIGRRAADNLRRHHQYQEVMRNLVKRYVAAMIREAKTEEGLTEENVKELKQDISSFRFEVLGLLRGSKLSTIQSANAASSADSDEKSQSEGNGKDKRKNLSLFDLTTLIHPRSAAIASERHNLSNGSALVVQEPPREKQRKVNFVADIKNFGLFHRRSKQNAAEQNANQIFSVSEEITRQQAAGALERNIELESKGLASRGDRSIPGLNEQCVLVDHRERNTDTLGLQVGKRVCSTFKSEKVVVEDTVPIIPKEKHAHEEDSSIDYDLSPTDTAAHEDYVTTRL
Experiment [10] has the same target. Description: blockers of DAMGO-evoked TRPC4 calcium flux – cell-based, second round, Fluo4, HEK293 TRPC4beta/mu-opioid, 1 µM, confirmation (AID 2637). The note with it: at 1 µM; active compounds read high.
Experiment [11] has the same target. Description: potentiation of DAMGO-evoked TRPC4 calcium signal – cell-based, HEK293 TRPC4/mu-opioid, Fluo-4 calcium, EC20 DAMGO, dose response (AID 434941;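 active = earlier screen potentiator hit that boosts the TRPC4 ion channel at some dose, with a dose response; inactive = no potentiation, no dose response, or not a prior hit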;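 note: calcium entry triggered by an EC20 dose of DAMGO at the co-expressed mu-opioid receptor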).
For experiment [12] the target is unchanged. Kind of experiment: block of DAMGO-driven TRPC4 calcium entry – cell-based, HEK293 TRPC4/mu-opioid, Fluo-4 calcium, dose response (AID 434942;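 active = primary screen inhibitor hit that blocks the TRPC4 channel at some tested dose, yielding a dose curve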).
The target of experiment [13] is Short transient receptor potential channel 6 (Mus musculus) (UniProt Q61143). Kind of experiment: TRPC6 blockade by TRPC4 inhibitor hits – cell-based, HEK293, membrane potential dye, duplicate, selectivity assay for TRPC4 inhibitor project, confirmation (AID 434948;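 active = active in primary screen and both duplicates, each dropping signal beyond three positive-control SD with fluorescence still positive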). The note with it: HEK293 TRPC6, membrane potential dye fluorescence, at 10 µM; inhibition: active compounds read high, stimulated with maximal-effect acetylcholine unless noted; outcome: stimulated with maximal-effect acetylcholine unless noted.
Chain of Short transient receptor potential channel 6 (Mus musculus) (Q61143 whole entry, looked up): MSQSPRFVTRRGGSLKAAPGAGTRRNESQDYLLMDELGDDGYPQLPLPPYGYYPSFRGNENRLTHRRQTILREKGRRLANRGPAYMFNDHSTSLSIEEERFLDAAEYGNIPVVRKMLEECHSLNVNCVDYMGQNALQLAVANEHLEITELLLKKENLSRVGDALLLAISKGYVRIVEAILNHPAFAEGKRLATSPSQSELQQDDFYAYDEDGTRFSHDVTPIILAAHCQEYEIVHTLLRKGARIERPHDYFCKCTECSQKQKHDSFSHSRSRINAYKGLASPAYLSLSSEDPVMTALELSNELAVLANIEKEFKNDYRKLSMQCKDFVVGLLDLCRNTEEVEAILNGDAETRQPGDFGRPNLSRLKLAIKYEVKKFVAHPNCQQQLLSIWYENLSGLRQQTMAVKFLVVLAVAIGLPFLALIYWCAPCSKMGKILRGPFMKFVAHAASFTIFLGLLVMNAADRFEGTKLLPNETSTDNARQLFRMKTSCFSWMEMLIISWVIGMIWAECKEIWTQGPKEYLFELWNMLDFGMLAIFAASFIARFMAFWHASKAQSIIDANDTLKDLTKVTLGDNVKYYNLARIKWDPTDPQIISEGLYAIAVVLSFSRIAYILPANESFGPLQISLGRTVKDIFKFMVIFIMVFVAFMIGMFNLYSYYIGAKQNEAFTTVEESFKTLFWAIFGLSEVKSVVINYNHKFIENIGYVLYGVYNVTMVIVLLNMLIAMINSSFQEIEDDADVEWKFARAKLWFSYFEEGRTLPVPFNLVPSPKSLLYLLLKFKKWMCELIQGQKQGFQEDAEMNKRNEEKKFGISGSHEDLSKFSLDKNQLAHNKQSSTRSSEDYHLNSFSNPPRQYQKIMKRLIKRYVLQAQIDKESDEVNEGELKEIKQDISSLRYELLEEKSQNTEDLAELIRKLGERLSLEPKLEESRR

Experiment [14] has the same target. Description: TRPC6 opening by TRPC4 activator hits – cell-based, HEK293, membrane potential dye, duplicate, selectivity assay for TRPC4 activator project, confirmation (AID 434950;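 active = membrane potential signal rise above negative control mean plus 3 SD in both duplicates, also active in the earlier TRPC4 screen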;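 for activation: 0% = buffer only wells and 100% = acetylcholine maximal-effect wells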). The note with it: HEK293 TRPC6, membrane potential fluorescence, at 10 µM; activation: active compounds read high; outcome: activation.
For experiment [15] the target is unchanged. Description: positive modulators of mouse TRPC6 channel – HEK293 cells, membrane potential dye, duplicate, selectivity assay for TRPC4 potentiator project, confirmation (AID 434952;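 active = compound raising the membrane signal above positive-control mean plus 3 SD in both repeats, and a primary screen hit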). The note with it: HEK293 TRPC6, membrane potential dye fluorescence, at 10 µM; maximal acetylcholine added after compound unless noted.
Experiment [16] has as its target Short transient receptor potential channel 4 (Mus musculus) (UniProt Q9QUQ5). Description: calcium flux activators in TRPC4/5HT1a cells, counter-screen for TRPC4 activator project, cell-based, second counter screen, HEK293 TRPC4/5HT1a, Fluo-4 (AID 434977;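 active = calcium signal rise above buffer-control mean plus 5 SD in both duplicates, and also a hit in the primary screen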;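 for activation: plate controls were assay buffer for no effect and maximal serotonin response for full effect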). The settings on record: Fluo-4 calcium flux, at 10 µM; active compounds read high.
The nature of experiment [17]: serotonin-gated TRPC4 signal block – cell-based, second counter screen, HEK293 TRPC4/5HT1a, Fluo-4, counter-screen for TRPC4 inhibitor project, confirmation (AID 434978;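 active = primary screen active whose calcium signal fell more than 3 SD beyond the full-serotonin control mean in both duplicate plates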;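 note: serotonin given first at submaximal then at maximal dose after compound preincubation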). The note with it: Fluo-4 calcium flux, at 10 µM; inhibition: active compounds read high, serotonin added to trigger calcium flux unless noted; outcome: serotonin added to trigger calcium flux unless noted.

For experiment [18], the system named is TRPC4 (mouse), co-expressed with 5HT1a in HEK293. Description: enhancement of serotonin-evoked TRPC4 response – cell-based, second counter screen, HEK293 TRPC4/5HT1a, Fluo-4, counter-screen for TRPC4 potentiator project, confirmation (AID 434979;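 active = signal rise over 3 SD above mean of control wells given weak agonist, in both repeats and first screen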). The note with it: Fluo-4 calcium flux, at 10 µM; outcome: serotonin added at its EC20 dose unless noted; potentiation: active compounds read high, serotonin added at its EC20 dose unless noted.

A short description of experiment [19]: nonspecific calcium rise without TRPC4 – cell-based, HEK293 mu-opioid receptor line, counter-screen for TRPC4 activator project, confirmation (AID 449723;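 active = hit in primary screen, with calcium signal over 5 SD above buffer well mean in both duplicates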;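 note: counter screen cells carry the mu-opioid receptor alone and lack TRPC4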). The settings on record: HEK293 mu-opioid cells, Fluo-4 calcium fluorescence, at 10 µM; active compounds read high.
A short description of experiment [20]: nonspecific potentiation of DAMGO calcium response – cell-based, HEK293 mu-opioid receptor line, counter-screen for TRPC4 allosteric potentiator project, confirmation (AID 449724;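 active = calcium signal rise more than 3 SD above the low-dose agonist control mean, in both duplicate plates and the primary screen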). The settings on record: HEK293 mu-opioid receptor cells, Fluo-4 calcium flux, at 10 µM; compound added before EC20 DAMGO stimulus unless noted.
The target in experiment [21] is Short transient receptor potential channel 4 (Mus musculus) (UniProt Q9QUQ5). Description: DAMGO-gated TRPC4 membrane potential modulation – cell-based, second specificity screen, HEK293 TRPC4/mu-opioid, selectivity assay for TRPC6 inhibitor project, confirmation (AID 2776;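 active = compounds whose fluorescence signal differed from control wells by over 3 SD, either direction, in both duplicate plates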). The note with it: HEK293 TRPC4/MOR, membrane potential dye fluorescence; at 10 µM; active compounds read high; channel activated by saturating DAMGO dose.

Experiment [22] relates to transient receptor potential cation channel C4 (TRPC4), mouse. Description: membrane potential change in TRPC4 cells – cell-based, HEK293 TRPC4/mu-opioid, membrane potential dye, selectivity assay for TRPC6 inhibitor project, confirmation (AID 2777;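 active = rise or fall in signal beyond 3 SD of buffer-only wells in both replicate plates, either sign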;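 note: integrated kinetic ratio of fluorescence range over baseline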). The note with it: membrane potential fluorescence, at 10 µM.
Experiment [23] can be described thus: parental HEK293 depolarization signal interference – cell-based, second counter screen, counter-screen for TRPC6 inhibitor project, confirmation (AID 2779;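 active = membrane potential signal moving either way by over 3 SD of the maximum-effect control, in both duplicate plates, meaning non-specific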). The settings on record: parental HEK293 membrane potential dye fluorescence; at 10 µM; maximal acetylcholine challenge after compound addition.
Experiment [24] is described as follows: nonspecific voltage dye signal in HEK293 – cell-based, parental HEK293, counter-screen for TRPC6 inhibitor project, confirmation (AID 2780;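 active = membrane potential signal shifting up or down by more than 3 SD of buffer-only wells, on both duplicate plates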;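 for membrane potential signal change: plate controls were buffer EC0 wells for no effect and acetylcholine ECmax wells for full effect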). The note with it: parental HEK293 membrane potential dye fluorescence; at 10 µM.
For experiment [25], the target named is Short transient receptor potential channel 6 (Mus musculus) (UniProt Q61143). Kind of experiment: blockers of TRPC6 cation channel activity – HEK293 cells, membrane potential dye, duplicate, confirmation (AID 488960;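 active = fluorescence ratio falls more than 5 SD below the full-stimulation control mean, in both duplicate runs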;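 for inhibition: integrated fluorescence ratio of peak minus minimum over baseline after agonist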). The note with it: ACh-evoked depolarization, at 10 µM; active compounds read high.
For experiment [26] the target is unchanged. Description: mouse TRPC6 channel activators, confirmation, HEK293 cells, membrane potential dye, duplicate (AID 488961;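 active = ratio signal rise beyond 5 SD above unstimulated control wells' mean, seen in both duplicate runs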). The note with it: HEK293-TRPC6 membrane potential dye fluorescence, FDSS; at 10 µM.

As usually defined, the inhibition is the drop in the measured response relative to a control, in per cent.

Consider `CCOc1cc(C=C2C(=O)NC(=O)NC2=O)ccc1OS(=O)(=O)c1ccccc1`, for which the outcome in [1], in experiment [2], in [3] and in [4] was inactive.
Regarding `CCOC(=O)C1(CCc2ccccc2)CCN(Cc2csc(C(C)=O)c2)CC1`, the outcome in experiment [5], in [6], in experiment [7], in [8], in experiment [9] and in [10] was inactive. Also, the result in [11], in experiment [12], in [13], in experiment [15], in experiment [16] and in experiment [17] was inactive. Besides, the result in experiment [18], in experiment [19] and in experiment [20] was inactive. For the same compound, the activation in [14] was 57.5% (active).
Regarding `c1ccc2sc(C3CCCNC3)nc2c1` (configuration not stated), the activation in [5] is 170% (active); in experiment [6], 115% (active); in experiment [14], 44% (active); in [16] it was 95.3% (active). Also, the outcome in [7], in experiment [8], in experiment [9], in experiment [10], in experiment [11] and in experiment [12] was inactive. Also, the compound was called inactive in [13], in experiment [15], in experiment [17], in experiment [18], in [19] and in experiment [20].
Take `COc1ccc(C(CNC(=O)c2ccc3c(c2)CCC3)N(C)C)cc1` (configuration not stated): the activation in [5] is 237% (active); in experiment [6] it was 142% (active); in experiment [14], 76.5% (active); in experiment [19], 12.1% (active). Besides, the result in experiment [7], in experiment [8], in [9], in [10], in experiment [11] and in experiment [12] was inactive. In addition, the result in experiment [13], in experiment [15], in experiment [16], in experiment [17], in [18] and in experiment [20] was inactive.
Turning to `Clc1ccc2sc(C3CCNCC3)nc2c1`, the activation in experiment [5] was 210% (active); in experiment [6] it was 166% (active); in [16] it was 82.6% (active). The result in [7], in experiment [8], in experiment [9], in experiment [10], in [11] and in [12] was inactive. Besides, the compound was called inactive in [13], in experiment [14], in [15], in experiment [17], in [18] and in experiment [19]. For the same compound, in [20], the outcome was inactive.
Consider `Cc1ccccc1C(O)(Cc1ccccc1)C1CN2CCC1CC2` (configuration not stated), for which the activation is 109% (active) in [5] and 51% (active) in [14]. Also, the outcome in experiment [6], in [7], in experiment [8], in [9], in experiment [10] and in experiment [11] was inactive. In addition, the result in experiment [12], in experiment [13], in experiment [15], in experiment [16], in experiment [17] and in experiment [18] was inactive. Also, the outcome in experiment [19] and in [20] was inactive.
Consider `COc1cccc(-c2nc3ccc(N4CCN(C)CC4)cc3[nH]2)c1`, for which the inhibition in experiment [21] is 74% (active). Also, the compound was called inactive in experiment [22], in [23], in [24], in experiment [25] and in experiment [26].
Take `CCC(=O)C(CCN1CCOCC1)(c1ccccc1)c1ccccc1`: the activation was 289% (active) in experiment [5], 164% (active) in [6], 69% (active) in experiment [14] and 5.98% (active) in experiment [16]. Besides, the outcome in experiment [7], in experiment [8], in experiment [9], in [10], in experiment [11] and in experiment [12] was inactive. For the same compound, the outcome in experiment [19] was inactive. The outcome in experiment [13], in experiment [15], in experiment [17], in experiment [18] and in experiment [20] was “inactive [setting not given]” in each case.
Consider `Cc1ccc(C[n+]2c(-c3ccc(C)cc3)cc(-c3ccc(C)cc3)cc2-c2ccc(C)cc2)cc1`, for which the activation was 152% (active) in [5], 48.5% (active) in [16], 19.8% (active) in experiment [19] and 142% (active) in experiment [1]. The result in experiment [6], in [7], in experiment [8], in experiment [9], in [10] and in [11] was inactive. Moreover, the outcome in [12], in experiment [13], in experiment [14], in experiment [15], in experiment [17] and in experiment [18] was inactive. The result in [20] and in experiment [4] was inactive. Also, the results for the potentiation in experiment [2] and in experiment [3] were 124% (active) and 185% (active), respectively.
With `CCCCCCCCCCCCn1ccc(=N)cc1`, the inhibition in [21] was 66% (active); in experiment [25] it was 56.1% (active). For the same compound, in [22], the activity change, negative = inhibition was -9.73% (active). Besides, the result in experiment [23] and in experiment [26] was inactive. In addition, the membrane potential signal change in experiment [24] was -166% (active).
